Rows were chosen to be rich in hits. Some 3.8% of all compounds tested hit in one or more screens of this group.
MT1-MMP txn act – MT1-MMP promoter transcription activation. HT1080 MT1-MMP promoter luciferase reporter, luminescence, overnight; active compounds read high. activation factor at 10 µM. 0.16% of 86,000 active;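 active = activation factor of at least 2 for MT1-MMP transcription at 10 µM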
hDAT+cocaine – modulates human dopamine transporter uptake under cocaine; 1.3% of 110,000 active; Q01959; LLC-PK1 hDAT cells, [14C]-dopamine uptake with cocaine IC80; actives deviate in either direction; B-score at 10 µM;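 active = Z score or B-score, a plate-position-corrected score, falls beyond the plate's 99.7% confidence bounds, in either direction; inactive = both scores lie inside the 99.7% bounds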
ERa SRC1 inh – blocks coactivator binding to human estrogen receptor alpha. inhibition, % at 25.6 µM. P03372. 1.7% of 86,000 active. TR-FRET ER-alpha LBD / SRC-1 peptide, estradiol-bound. AID 629; in the data active = inhibition above about 50%
Target sequence (P03372 whole entry, looked up, the tested form may be a part): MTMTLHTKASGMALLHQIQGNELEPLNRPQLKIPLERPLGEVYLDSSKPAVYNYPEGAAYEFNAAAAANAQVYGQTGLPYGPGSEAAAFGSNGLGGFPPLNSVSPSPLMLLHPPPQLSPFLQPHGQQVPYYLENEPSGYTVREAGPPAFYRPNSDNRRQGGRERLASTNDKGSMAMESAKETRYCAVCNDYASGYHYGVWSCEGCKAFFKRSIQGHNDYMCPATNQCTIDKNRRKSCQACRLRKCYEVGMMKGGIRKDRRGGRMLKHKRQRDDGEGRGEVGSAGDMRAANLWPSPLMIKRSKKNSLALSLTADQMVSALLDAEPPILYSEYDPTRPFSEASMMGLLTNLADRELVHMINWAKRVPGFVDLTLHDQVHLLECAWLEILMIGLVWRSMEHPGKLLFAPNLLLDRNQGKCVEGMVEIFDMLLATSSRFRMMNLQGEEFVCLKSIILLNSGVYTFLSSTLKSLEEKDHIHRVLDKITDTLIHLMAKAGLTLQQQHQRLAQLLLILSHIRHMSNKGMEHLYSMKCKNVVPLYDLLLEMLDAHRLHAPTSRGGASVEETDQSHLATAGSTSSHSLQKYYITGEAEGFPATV
ERa coact pot – enhances coactivator binding to human estrogen receptor alpha | P03372 | TR-FRET ERalpha-LBD/SRC-Cy5 coactivator binding, 2 h; 100 = basal binding, no effect | coactivator binding (% of control), % at 25.6 µM | 1.3% of 86,000 active | AID 639; in the data active = activity above about 200%;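 also: binding measured in presence of low estradiol as agonist stimulus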
ERb SRC1 inh – ER-beta (human) coactivator binding inhibition. 1.3% of 86,000 active. Q92731. inhibition, % at 25.6 µM. TR-FRET ER-beta LBD / SRC1-Cy5 peptide binding; receptor agonist-loaded with 1 µM estradiol. AID 633;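 active = compounds whose percent inhibition of the receptor-coactivator binding signal exceeds about 50% in the single-dose screen, limit read from the data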
Hits are given with their value; . = inactive; / = not tested or not shown; [ ] = another dose, or the depositor's remark.

SMILES	MT1-MMP txn act	hDAT+cocaine	ERa SRC1 inh	ERa coact pot	ERb SRC1 inh
CC(=O)Nc1ccc(N2CCCCC2)c(C(=O)Nc2cccc(C)c2)c1	.	.	.	.	.
Cc1ccc2oc(-c3ccc(NC(=O)c4cccnc4)cc3)nc2c1	.	.	.	248	.
COc1cccc(OCc2nc3ncc(Br)cc3[nH]2)c1	.	.	.	.	.
CCc1nc(SCc2ccc(F)cc2)[nH]c(=O)c1C#N	.	.	.	.	.
Cc1cnn(-c2ccc3nnc(-c4ccc(Br)cc4)n3n2)c1	.	.	.	283.9[fluorescence artefact?]	.
CC(C)Cc1nc2oc3c(N4CCN(CCO)CC4)ncnc3c2c2c1CCCC2	.	2.4	.	.	.
CCNc1nnc(-c2ccccc2OC)s1	.	.	.	.	73[fluorescence artefact?]
Cc1ccc2cc3cc(C(=O)NCc4ccco4)oc3nc2c1	.	.	53[fluorescence artefact?]	.	.
O=C(NC(NC(=S)Nc1cccc(Cl)c1)C(Cl)(Cl)Cl)OCc1ccccc1 (stereo not drawn)	/	.	/	/	/
Cc1ccccc1Nc1nnc(SCC(=O)NCc2ccco2)s1	.	.	85[fluorescence artefact?]	.	54
COc1cccc2cc(C(=O)N3CCC(C)CC3)c(=O)oc12	.	.	.	.	.
Cc1ccc2cc(C#N)c(SCC(=O)NCc3ccco3)nc2c1	.	.	55[fluorescence artefact?]	237	.
CCC(Sc1ncnc2sc(C)c(C)c12)C(=O)OC (stereo not drawn)	/	.	63[fluorescence artefact?]	.	61
O=c1c2ccccc2nc2n1CCC2	.	.	/	/	/
COc1ccccc1C(=O)Nc1nc(-c2cccs2)c(NC(C)=O)s1	.	.	66.1	.	.
C[C@H]1CC[C@@]2(O[C@@H](CCO)C[C@H](O)[C@H]2O)O1	/	.	/	/	/
Cc1sc2ncnc(NCC(c3ccco3)N3CCCC3)c2c1C (stereo not drawn)	.	.	.	.	.
O=C(COC(=O)c1cncc(Br)c1)NCc1ccco1	.	.	60[fluorescence artefact?]	.	50[fluorescence artefact?]
NC(=O)c1cccc2c1C(=O)N(C1CCCCC1)C2	.	.	53[fluorescence artefact?]	.	53
COc1cc(CCCN2C(N)=NC[C@@H]2Cc2ccccc2)cc(OC)c1OC	/	.	/	/	/
CC1Cc2ccccc2N1C(=O)CSc1nnc(-c2ccc(S(=O)(=O)N3CCCC3)cc2)o1 (stereo not drawn)	.	.	.	373.7	.
O=C(N[C@@H](Cc1ccccc1)C(=O)O)c1ccccc1	.	/	/	/	/
C=CCOC(=O)C1=C[C@@H](c2ccc(C(F)(F)F)cc2)C[C@@H](OCc2ccc(CO)cc2)O1	/	.	/	/	/
CCC1CC2CC(NC(C)=O)C1C2 (stereo not drawn)	.	.	.	.	.
CC(C)(C)C(=O)NCCc1nc2ccccc2n1CC(=O)c1ccc(Cl)cc1	/	.	/	/	/
SMILES	MT1-MMP txn act	hDAT+cocaine	ERa SRC1 inh	ERa coact pot	ERb SRC1 inh
Cc1nn(Cc2ccc(C(=O)Nc3nc4c(C)cccc4s3)o2)c(C)c1Br	.	.	50.3	.	.
CCOc1ccccc1-c1nc(-c2cc3ccccc3nc2OC)no1	.	.	.	.	66.6
COc1ccc2c(c1OC)C(=O)N1N=C(c3ccc(O)cc3)CC21 (stereo not drawn)	/	.	/	/	/
O=C(NC(CSSCC(NC(=O)c1ccccc1)C(=O)O)C(=O)O)c1ccccc1 (stereo not drawn)	/	.	/	/	/
O=C(CN1N=C(C(F)(F)F)CC1(O)c1ccc([N+](=O)[O-])cc1)c1ccccc1 (stereo not drawn)	.	.	.	.	.
Cc1cccc(NC(=O)CSc2nc3ccccc3o2)c1	/	.	/	/	/
Cn1nc(CC(=O)N2CCN(c3ccccc3)CC2)c2ccccc2c1=O	.	.	.	.	.
CCCC[C@@H]1C[C@H]1C(NC(=O)c1cccs1)c1ccccc1C(F)(F)F (stereo partly drawn)	.	/	/	/	/
COC(=O)c1ccc2c(c1)NC(=O)C1CCCN21 (stereo not drawn)	.	.	81[fluorescence artefact?]	.	.
Cc1cc(C)cc(OCc2nc3ncc(Br)cc3[nH]2)c1	.	.	57	333[fluorescence artefact?]	.
O=C(CN1CCN(S(=O)(=O)c2ccc(Cl)cc2)CC1)Nc1ccc2c(c1)OCCO2	.	.	.	.	.
CCOC(=O)C1=C(C)N(CCCC(=O)O)C(=O)NC1c1cccc(OC)c1 (stereo not drawn)	.	.	/	/	/
O=C(OCC(=O)c1c[nH]c2ccccc12)C1=COCCO1	2.1	.	.	.	.
CS(=O)(=O)c1ccc(CNC(=O)C2(C(F)(F)F)C/C(=C\Cc3ccccc3)CCCO2)cc1 (stereo not drawn)	/	.	/	/	/
COc1cc2c(C#N)c(N3CCOCC3)nc(N)c2c(N)n1	.	.	.	.	75[fluorescence artefact?]
Cc1cc2ccccc2c(=O)n1CC(=O)NCC(=O)N(C)C1CCCCC1	.	.	.	.	.
CC1(C)Cc2nc3nc(SCC(=O)NCCc4ccccc4)n(-c4ccccc4)c(=O)c3cc2CO1	.	.	.	.	.
COc1ccc(S(=O)(=O)Cc2ccc(C(=O)N3CCN(Cc4ccccc4)CC3)o2)cc1	.	.	.	.	.
C[C@@H](C(=O)Nc1ccc2ccccc2c1)[C@@H]1C[C@@]1(C)[C@@H](NC(=O)Oc1ccc(F)cc1)c1ccccc1	.	/	/	/	/
CC1CCN(C(c2ccc(N(C)C)cc2)c2nnnn2Cc2ccccc2)CC1 (stereo not drawn)	.	.	.	.	.
Cc1c(NC(=O)c2cc3nc(-c4ccc(Cl)cc4)cc(C(F)(F)F)n3n2)c(=O)n(-c2ccccc2)n1C	.	.	.	.	.
CCOC(=O)N1CCC(N2Cc3cccc(C(=O)N4CCN(C5CCCCC5)CC4)c3C2=O)CC1	.	.	.	.	.
Nc1ccc2nc3n(c(=O)c2c1)CCC3	.	.	.	215	.
Cc1sc2ncnc(Oc3ccc(-n4ccnc4)cc3)c2c1C	.	2.5	.	.	.
O=C(/C=C/c1c(Cl)cccc1Cl)n1cccn1	.	.	.	.	.
SMILES	MT1-MMP txn act	hDAT+cocaine	ERa SRC1 inh	ERa coact pot	ERb SRC1 inh
Cc1ccc(-c2nnc(N3CCN(C(=O)CSc4ncn[nH]4)CC3)c3ccccc23)cc1	.	2.7	.	.	.
O=C(N1CCOCC1)N1CCN(Cc2ccccc2)CC1	.	.	.	544.7[fluorescence artefact?]	.
O=C1CCN(S(=O)(=O)c2ccccc2)CCN1CCOCc1ccc(Cl)cc1	/	.	/	/	/
CCOC(=O)c1ccc(N2C(=O)c3n[nH]c(C)c3C2c2ccccn2)cc1 (stereo not drawn)	.	.	.	.	.
O=C(CS(=O)(=O)Cc1ccccc1)Nc1nc2ccccc2s1	.	.	.	.	.
CCCSc1nnc(NC(=O)Nc2ccc(F)cc2)s1	.	.	.	246.9	.
CCc1ccc(C(=O)Cn2ncc(Cl)c(Cl)c2=O)cc1	.	.	.	.	52
